Experimental findings from PubChem BioAssay (EPA / NIEHS) are described below.

Test [1] in a line: ATG_Ets_CIS: Attagene CIS-FACTORIAL HepG2 Assay for human Erythroblast Transformation Specific (ETS) (AID 2282941). The following applies: HepG2 ETS cis-reporter transcription, actives raise or lower the signal. The gist of the method: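 Endogenous transcription factor activity read as reporter mRNA via RT-PCR and capillary electrophoresis, with gain or loss fitted bidirectionally against DMSO. Human HepG2 liver cells, transiently transfected CIS reporter constructs, 24 h exposure.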

A short description of test [2]: ATG_FoxO_CIS: Attagene CIS-FACTORIAL HepG2 Assay for human Forkhead box O (FoxO) (AID 2282943). The following applies: HepG2 Attagene cis-reporter, FoxO element, mRNA; actives raise or lower the signal. Put shortly: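 Read-out: fluorescence of 6-FAM-labelled reporter cDNA fragments resolved by capillary electrophoresis. Transiently transfected HepG2 cells were dosed for 24 h; activity fitted in both directions relative to DMSO controls.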

The nature of test [3]: ATG_GATA_CIS: Attagene CIS-FACTORIAL HepG2 Assay for human GATA Binding Protein (AID 2282944). Particulars: HepG2 GATA cis-element reporter, Attagene multiplex mRNA; actives raise or lower the signal. Put shortly: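 Transfected cis-reporter HepG2 cells were treated with chemicals for 24 hours. Total RNA was then converted to cDNA, amplified with reporter-specific primers and analysed by fluorescent capillary electrophoresis, using DMSO-treated wells as baseline.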

Test [4] in a line: ATG_GLI_CIS: Attagene CIS-FACTORIAL HepG2 Assay for human Zinc Finger Protein GLI1 (AID 2282945). The following applies: HepG2, Attagene cis-factorial reporter mRNA, GLI element; actives raise or lower the signal. Put shortly:
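Transiently transfected HepG2 cells report endogenous transcription factor activity via cis-element-driven reporter units. After 24 h compound exposure, reporter mRNA was measured by RT-PCR with capillary electrophoresis; bidirectional fitting against DMSO baseline.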

Test [5] can be described thus: ATG_ISRE_CIS: Attagene CIS-FACTORIAL HepG2 Assay for human Interferon Regulatory Factor 1 (IRF1) binding to an Interferon-Stimulated Response Element (ISRE) (AID 2282948). Particulars: HepG2 ISRE cis-reporter (Attagene), mRNA transcription readout; actives raise or lower the signal. The gist of the method:
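Endogenous transcription factor activity read as reporter transcript abundance via RT-PCR and capillary electrophoresis. HepG2 cells transiently transfected, 24 h chemical exposure. Gain or loss fitted against DMSO baseline.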

The nature of test [6]: ATG_M_32_CIS: Attagene CIS-FACTORIAL HepG2 Assay for M32 Transcription Factor (Internal Marker) (AID 2282949).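 Note: background control marker of the multiplexed CIS panel rather than a real target.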 Particulars: HepG2 Attagene cis-factorial M32 reporter, mRNA; actives raise or lower the signal. Put shortly: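 HepG2 human liver cells transiently transfected with cis-promoter-driven multiple reporter transcription units, dosed 24 h. Reporter mRNA quantified by RT-PCR, FAM-labelled primer extension, HpaI digest and capillary electrophoresis; bidirectional fit versus DMSO baseline.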

Test [7] is described as follows: ATG_M_06_CIS: Attagene CIS-FACTORIAL HepG2 Assay for M06 Transcription Factor (Internal Marker) (AID 2282950). Particulars: HepG2 Attagene CIS-FACTORIAL M06 internal marker reporter; actives raise or lower the signal. Put shortly: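 Cells (HepG2, transiently carrying cis-driven reporter units) receive chemical for 24 h before RNA isolation. Reporter cDNA is PCR-amplified, FAM-labelled by primer extension, HpaI-digested and sized on a capillary analyser.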

For test [8], the target named is Paired box protein Pax-6 (Homo sapiens) (UniProt P26367). Kind of test: ATG_Pax6_CIS: Attagene CIS-FACTORIAL HepG2 Assay for human Paired Box 6 (PAX6) (AID 2282956). Particulars: HepG2 CIS-FACTORIAL PAX6 reporter transcription, RNA readout; actives raise or lower the signal. The gist of the method:
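Read-out is reporter transcript level, measured by RT-PCR with fluorescent primer extension and capillary electrophoresis after 24 h dosing of transfected HepG2 cells. Activity in either direction fitted relative to DMSO control.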

Test [9] is described as follows: ATG_PXRE_CIS: Attagene CIS-FACTORIAL HepG2 Assay for human Pregnane X Receptor Element (PXRE) (AID 2282957). The following applies: HepG2 Attagene CIS-FACTORIAL PXRE reporter, mRNA; actives raise or lower the signal. The gist of the method:
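After a 24 h chemical incubation, total RNA from transfected HepG2 cells was reverse-transcribed and reporter cDNA amplified, FAM-labeled, HpaI-digested and sized by capillary electrophoresis. DMSO served as baseline for bidirectional curve fitting.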

Test [10] in a line: ATG_Sox_CIS: Attagene CIS-FACTORIAL HepG2 Assay for human SRY-box transcription factor (SOX) (AID 2282960). Particulars: HepG2 Attagene cis-factorial SOX reporter, mRNA; actives raise or lower the signal. The gist of the method:
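Transient MRTU transfection of HepG2; 24 h compound incubation; TriZol RNA, oligo(dT) RT, PCR, 6-FAM primer extension, HpaI cut, CE. Bidirectional fit, DMSO = baseline.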

The target in test [11] is Transcription factor Sp1 (Homo sapiens) (UniProt P08047). The test is described as follows: ATG_Sp1_CIS: Attagene CIS-FACTORIAL HepG2 Assay for human Specificity Protein 1 (Sp1) (AID 2282961). Particulars: HepG2 Sp1 cis-reporter transcription, actives raise or lower the signal. The gist of the method: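 Endogenous Sp1 activity was gauged in human liver HepG2 cells bearing transfected reporter units under a cis-regulating promoter. After 24 h dosing, reporter mRNA was quantified by RT-PCR with capillary electrophoresis, and activity fitted bidirectionally versus DMSO.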

Test [12] in a line: ATG_SREBP_CIS: Attagene CIS-FACTORIAL HepG2 Assay for human Sterol Regulatory Element Binding (SREBP) (AID 2282962). Particulars: HepG2 Attagene cis-factorial SREBP reporter, mRNA; actives raise or lower the signal. The gist of the method: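 Endogenous SREBP activity read as cis-element-driven reporter transcript in transiently transfected HepG2, 24 h post-dosing; quantified via RT-PCR plus capillary electrophoresis of fluorescent fragments. Gain or loss of signal fitted relative to DMSO baseline.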

Test [13] has as its target Signal transducer and activator of transcription 3 (Homo sapiens) (UniProt P40763). Kind of test: ATG_STAT3_CIS: Attagene CIS-FACTORIAL HepG2 Assay for human Signal Transducer and Activator of Transcription 3 (STAT3) (AID 2282963). The following applies: HepG2, Attagene cis-factorial STAT3 reporter transcription; actives raise or lower the signal. The gist of the method: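 Fluorescence intensity of 6-FAM-labelled reporter fragments, separated by capillary electrophoresis after RT-PCR, gave the signal. Cells were HepG2 transfected with cis-element reporter units and treated 24 h; fitting was bidirectional relative to DMSO.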

Test [14] is described as follows: ATG_TA_CIS: Attagene CIS-FACTORIAL HepG2 Assay for human TA Basal Promoter (AID 2282964). Particulars: HepG2 Attagene CIS-factorial TA basal promoter reporter; actives raise or lower the signal. The gist of the method: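 Background internal-marker endpoint from a 52-component HepG2 cis-reporter panel. Cells treated 24 h; reporter transcripts quantified via RT-PCR and CE fluorescence against DMSO baseline.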

Test [15] is described as follows: ATG_TCF_b_cat_CIS: Attagene CIS-FACTORIAL HepG2 Assay for human T-Cell-Factor with beta-catenin (TCF/b-cat) (AID 2282965). The following applies: HepG2 TCF/beta-catenin cis-reporter transcription, actives raise or lower the signal. The gist of the method:
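HepG2, transient MRTU transfection, cis-element-driven reporters (endogenous TFs). 24 h compound exposure. Readout: reporter mRNA by RT-PCR + 6-FAM primer extension, HpaI digest, capillary electrophoresis. Gain/loss fit vs DMSO baseline.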

The nature of test [16]: ATG_TAL_CIS: Attagene CIS-FACTORIAL HepG2 Assay for human TAL Basal Promoter (AID 2282966).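 Note: background control endpoint measuring basal TAL promoter reporter mRNA not a specific factor.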 The following applies: HepG2 Attagene cis-factorial TAL promoter reporter; actives raise or lower the signal. Put shortly:
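Basal-promoter background-control endpoint from a multiplexed HepG2 reporter panel. Cells were exposed 24 h, then reporter mRNA was read by RT-PCR/CE fluorescence and fitted in both directions relative to DMSO.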

Test [17] addresses Transcriptional activator Myb (Homo sapiens) (UniProt P10242). The test is described as follows: ATG_Myb_CIS: Attagene CIS-FACTORIAL HepG2 Assay for human Myeloblastosis (Myb) Proto-Oncogene Transcription Factor (AID 2282986). The following applies: HepG2 Attagene CIS-FACTORIAL Myb reporter transcription; actives raise or lower the signal. Put shortly:
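Steps: transfect HepG2 with cis-regulated reporter units; dose with chemical for 24 h; isolate RNA, reverse-transcribe, PCR-amplify and FAM-label reporter sequences; digest with HpaI; resolve by capillary electrophoresis. Activity fitted in both directions relative to DMSO.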

For test [18], the target named is Myc proto-oncogene protein (Homo sapiens) (UniProt P01106). The test is described as follows: ATG_Myc_CIS: Attagene CIS-FACTORIAL HepG2 Assay for human Myelocytomatosis (Myc) Proto-Oncogene Transcription Factor (AID 2282990). The following applies: HepG2, Attagene cis-reporter transcription factor activity; actives raise or lower the signal. The gist of the method: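 Read-out: fluorescent reporter mRNA fragments resolved by capillary electrophoresis after RT-PCR. Human HepG2 liver cells carried transfected cis-element reporter units and were dosed for 24 h. Gain or loss of signal fitted relative to DMSO baseline.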

Test [19] in a line: ATG_Oct_MLP_CIS: Attagene CIS-FACTORIAL HepG2 Assay for human Octamer-Binding Transcription Factor (Oct) (AID 2282993). The following applies: HepG2 Attagene cis-factorial Oct reporter, mRNA; actives raise or lower the signal. The gist of the method:
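Using HepG2 cells bearing transfected cis-reporter constructs, mRNA induction was read after 24 h by fluorescent RT-PCR and capillary electrophoresis, with DMSO defining baseline for gain- or loss-of-signal fits.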

Read-out in test [20]: CD40, CD40 (gene 958)
The test is described as follows: BSK_SAg_CD40: BioMAP Diversity Plus: SAg Assay for CD40 Biomarker Activity (AID 2283088). The following applies: primary human HUVEC with PBMC; actives raise or lower the signal. The gist of the method: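 HUVEC plus PBMC co-culture, superantigen-activated, with CD40 read by ELISA 24 h after dosing. Curves fitted in both directions against DMSO. Overt cytotoxicity checked by parallel SRB total-protein staining.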

Each structure is given as a SMILES string. Several values for one entry are separate records, joined by “and”; a condition that tells them apart may be missing. Equal entries are not always repeated. Some compounds were tested as several samples or in several runs, with calls that do not always agree. Activity calls are given as the source filed them. Rule for the calls: active = hit-call score of the fitted dose curve at least 0.9, where 1 is the maximum; inactive = score below 0.9.

Signal transducer and activator of transcription 3 (Homo sapiens), sequence (P40763 whole entry, looked up, the tested form may be a part): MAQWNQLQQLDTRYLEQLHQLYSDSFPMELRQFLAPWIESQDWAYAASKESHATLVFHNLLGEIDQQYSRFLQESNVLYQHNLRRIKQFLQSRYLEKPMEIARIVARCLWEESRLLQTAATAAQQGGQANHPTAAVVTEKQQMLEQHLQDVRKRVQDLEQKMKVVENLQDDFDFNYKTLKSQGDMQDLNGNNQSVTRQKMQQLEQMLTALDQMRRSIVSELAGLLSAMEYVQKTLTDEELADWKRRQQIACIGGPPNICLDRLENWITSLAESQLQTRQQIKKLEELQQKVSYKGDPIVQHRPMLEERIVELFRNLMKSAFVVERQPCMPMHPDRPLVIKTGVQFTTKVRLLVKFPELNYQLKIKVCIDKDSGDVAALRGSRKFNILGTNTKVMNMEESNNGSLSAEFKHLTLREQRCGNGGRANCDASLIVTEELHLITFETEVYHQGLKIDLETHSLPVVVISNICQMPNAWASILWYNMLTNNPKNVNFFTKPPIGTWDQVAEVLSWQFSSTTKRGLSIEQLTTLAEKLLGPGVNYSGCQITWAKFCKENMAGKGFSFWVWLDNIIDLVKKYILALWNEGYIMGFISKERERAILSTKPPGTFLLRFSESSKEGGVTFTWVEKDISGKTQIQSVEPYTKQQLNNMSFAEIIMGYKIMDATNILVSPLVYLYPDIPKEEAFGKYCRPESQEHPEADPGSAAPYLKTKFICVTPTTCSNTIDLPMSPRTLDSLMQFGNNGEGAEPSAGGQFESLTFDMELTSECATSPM
Myc proto-oncogene protein (Homo sapiens), sequence (P01106 whole entry, looked up, the tested form may be a part): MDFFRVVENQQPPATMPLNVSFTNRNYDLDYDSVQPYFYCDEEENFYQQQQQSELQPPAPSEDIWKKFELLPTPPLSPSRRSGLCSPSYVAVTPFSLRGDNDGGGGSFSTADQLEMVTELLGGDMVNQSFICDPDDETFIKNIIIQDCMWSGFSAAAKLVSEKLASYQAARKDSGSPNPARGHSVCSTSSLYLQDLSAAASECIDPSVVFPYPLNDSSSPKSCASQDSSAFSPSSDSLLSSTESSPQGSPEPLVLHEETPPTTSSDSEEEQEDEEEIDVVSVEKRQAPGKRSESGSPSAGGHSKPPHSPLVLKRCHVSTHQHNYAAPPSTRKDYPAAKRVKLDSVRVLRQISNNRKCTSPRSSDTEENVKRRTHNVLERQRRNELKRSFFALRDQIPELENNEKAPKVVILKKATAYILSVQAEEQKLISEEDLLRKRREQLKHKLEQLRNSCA
Transcription factor Sp1 (Homo sapiens), sequence (P08047 whole entry, looked up): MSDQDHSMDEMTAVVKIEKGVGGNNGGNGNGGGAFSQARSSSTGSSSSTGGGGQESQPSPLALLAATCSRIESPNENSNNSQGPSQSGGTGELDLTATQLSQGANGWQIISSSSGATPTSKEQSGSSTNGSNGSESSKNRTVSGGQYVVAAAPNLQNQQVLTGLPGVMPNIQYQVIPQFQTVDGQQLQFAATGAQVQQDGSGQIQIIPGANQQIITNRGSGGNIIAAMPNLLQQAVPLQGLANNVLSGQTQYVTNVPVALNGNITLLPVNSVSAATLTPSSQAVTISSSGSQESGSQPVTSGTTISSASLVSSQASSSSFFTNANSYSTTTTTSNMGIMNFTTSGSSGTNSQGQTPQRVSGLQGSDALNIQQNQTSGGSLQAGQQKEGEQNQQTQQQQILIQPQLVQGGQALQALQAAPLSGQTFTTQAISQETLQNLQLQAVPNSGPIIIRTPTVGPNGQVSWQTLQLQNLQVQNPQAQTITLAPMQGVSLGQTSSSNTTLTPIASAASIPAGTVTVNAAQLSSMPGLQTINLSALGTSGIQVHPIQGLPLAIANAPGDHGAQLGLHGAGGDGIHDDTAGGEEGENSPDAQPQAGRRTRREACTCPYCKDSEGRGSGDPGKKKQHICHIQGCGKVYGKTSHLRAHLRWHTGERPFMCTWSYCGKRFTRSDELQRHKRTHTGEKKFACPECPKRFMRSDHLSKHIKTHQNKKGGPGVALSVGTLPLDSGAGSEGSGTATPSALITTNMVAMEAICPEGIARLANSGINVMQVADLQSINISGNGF
Transcriptional activator Myb (Homo sapiens), sequence (P10242 whole entry, looked up): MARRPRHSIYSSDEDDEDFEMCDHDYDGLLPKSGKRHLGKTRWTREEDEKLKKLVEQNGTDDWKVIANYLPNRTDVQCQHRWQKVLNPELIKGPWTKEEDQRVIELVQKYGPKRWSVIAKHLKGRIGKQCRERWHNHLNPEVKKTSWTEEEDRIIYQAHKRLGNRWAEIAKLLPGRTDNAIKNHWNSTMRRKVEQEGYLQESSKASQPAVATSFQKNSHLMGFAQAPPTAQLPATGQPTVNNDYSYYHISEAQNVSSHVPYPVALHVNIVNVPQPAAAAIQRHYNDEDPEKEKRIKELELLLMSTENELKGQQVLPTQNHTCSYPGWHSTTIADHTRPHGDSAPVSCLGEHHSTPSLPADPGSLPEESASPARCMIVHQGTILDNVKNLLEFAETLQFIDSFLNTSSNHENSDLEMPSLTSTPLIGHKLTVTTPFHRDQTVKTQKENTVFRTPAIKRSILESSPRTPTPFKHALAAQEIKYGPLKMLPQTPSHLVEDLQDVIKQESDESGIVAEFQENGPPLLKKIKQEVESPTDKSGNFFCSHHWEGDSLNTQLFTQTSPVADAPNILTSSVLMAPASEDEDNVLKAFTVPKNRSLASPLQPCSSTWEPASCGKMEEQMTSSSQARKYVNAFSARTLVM
Paired box protein Pax-6 (Homo sapiens), sequence (P26367 whole entry, looked up): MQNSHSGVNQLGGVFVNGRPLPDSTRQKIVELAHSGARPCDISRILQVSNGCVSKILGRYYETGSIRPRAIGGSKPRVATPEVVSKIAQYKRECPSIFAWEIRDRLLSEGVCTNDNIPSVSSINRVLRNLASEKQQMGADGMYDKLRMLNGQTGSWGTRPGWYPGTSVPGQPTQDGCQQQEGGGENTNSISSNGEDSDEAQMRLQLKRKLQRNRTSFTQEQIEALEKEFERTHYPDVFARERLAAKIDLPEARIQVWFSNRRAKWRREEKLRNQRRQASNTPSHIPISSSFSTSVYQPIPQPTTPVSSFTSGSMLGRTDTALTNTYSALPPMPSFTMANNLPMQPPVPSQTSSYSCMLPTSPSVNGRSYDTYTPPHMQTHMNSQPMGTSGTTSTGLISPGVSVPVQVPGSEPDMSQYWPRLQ

`CCOC(=O)c1ccccc1`: the AC50 in test [1] was 180 µM (active); in [5] it was 167 µM (active); in [9] it was 100 µM (active); in [11], 28 µM (active). In addition, the compound was called inactive in test [2], in test [3], in [4], in test [6], in test [7] and in [8]. The outcome in test [10], in [12], in test [13], in test [14], in [15] and in [16] was inactive. Moreover, the result in [17], in [18] and in [19] was inactive.

For `CC(C)C1OCCN1CCOC(=O)NCCCCCCNC(=O)OCCN1CCOC1C(C)C` (configuration not stated), the outcome in test [20] was inactive.

`Oc1cccc2ccccc12`: the compound was classed as inactive in test [1], in [2], in test [3], in test [4], in [5] and in [6]. In addition, the result in [7], in test [8], in test [10], in test [11], in test [12] and in [13] was inactive. Further, the call in [14], in [16], in test [17], in [18], in test [19] and in test [20] was inactive. For the same compound, the results for the AC50 in test [9] and in [15] were 5.66 µM (active) and 100 µM (active), respectively.

On to `CC/C=C\CCO`, for which the call in [1], in test [2], in [3], in [4], in test [5] and in [6] was inactive. For the same compound, the result in test [7], in test [8], in test [10], in test [11], in test [12] and in test [13] was inactive. Also, the compound was classed as inactive in [14], in test [15], in test [16], in [17], in test [18] and in [19]. Further, the AC50 in test [9] is 29.3 µM (active).

In the case of `Cc1c(C(N)=O)cc([N+](=O)[O-])cc1[N+](=O)[O-]`, in test [20], the AC50 is 32.4 µM (active) and the outcome was inactive.

`N#CCN(CC#N)CCN(CC#N)CC#N`: the result in test [1], in test [2], in [3], in test [4], in [5] and in test [6] was inactive. In addition, the compound was called inactive in test [7], in test [8], in [9], in test [10], in test [11] and in test [12]. In addition, the outcome in test [13], in [14], in test [15], in [16], in test [17] and in test [18] was inactive. The compound was classed as inactive in test [19].

Turning to `O=[N+]([O-])c1cc(S(=O)(=O)Nc2ccccc2)ccc1Nc1ccccc1`, the AC50 in [20] is 26 µM (active) and 25 µM (active).

With `OC(C(F)(F)F)(C(F)(F)F)C(O)(C(F)(F)F)C(F)(F)F`, in [20], the AC50 is 35.2 µM (active) and 28.6 µM (active).
